From PubChem
SENP6 inh: SENP6 protease inhibition. Q9GZR1. Recombinant SENP6 catalytic domain, aminoluciferin luminescence. 330,000 compounds, 1.8% hits. inhibition, % at 10 µM;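 active means inhibition above about 50% at the single tested dose, limit read from the data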
SENP7 block: blocks the human protease SENP7. 330,000 compounds, 1.5% hits. inhibition, % at 5 µM. recombinant SENP7, Z-RLRGG-aminoluciferin luminescence, 40 min. AID 434973;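 active means inhibition above about 50% at the single test dose, limit read from the data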
Target sequence (Q9BQF6 706-1050 limits assumed): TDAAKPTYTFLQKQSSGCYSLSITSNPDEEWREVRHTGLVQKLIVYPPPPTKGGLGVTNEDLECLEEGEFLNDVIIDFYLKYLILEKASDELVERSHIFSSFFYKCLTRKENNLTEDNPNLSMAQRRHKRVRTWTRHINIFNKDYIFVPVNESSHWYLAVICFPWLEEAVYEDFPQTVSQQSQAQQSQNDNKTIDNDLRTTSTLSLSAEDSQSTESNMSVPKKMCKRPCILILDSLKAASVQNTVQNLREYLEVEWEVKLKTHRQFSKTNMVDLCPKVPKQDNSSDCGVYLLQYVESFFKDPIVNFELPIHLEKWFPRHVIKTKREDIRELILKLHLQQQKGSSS
HSP90 inh: HSP90 refolding inhibition in rabbit reticulocyte lysate. luciferase refolding luminescence, 3 h. inhibition, % at 5.6 µM. 290,000 compounds, 0.91% hits. AID 1789;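 active means inhibition above the screen-wide mean plus 3 SD, computed separately per campaign, cut at about 16% in these data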;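 further: inhibitors lower the luminescence because luciferase stays unfolded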
SENP8 block-1: SENP8 (human) protease inhibition. Q96LD8. recombinant SENP8, Nedd8 substrate fluorescence. inhibition, % at 20 µM. 360,000 compounds, 0.64% hits. AID 602440; in the data active means inhibition mostly above about 40%, no sharp cut-off; inactive means mostly below about 27%
Target sequence (Q96LD8 whole entry, looked up): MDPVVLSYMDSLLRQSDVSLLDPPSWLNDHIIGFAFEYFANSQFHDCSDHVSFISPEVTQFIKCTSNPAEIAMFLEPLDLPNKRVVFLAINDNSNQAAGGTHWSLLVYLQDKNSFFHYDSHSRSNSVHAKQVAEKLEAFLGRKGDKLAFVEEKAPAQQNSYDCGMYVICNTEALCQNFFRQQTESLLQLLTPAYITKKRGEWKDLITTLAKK
SENP8 block-2: inhibitors of human SENP8 protease | Q96LD8 | purified SENP8, Z-RLRGG-aminoluciferin cleavage, luminescence | inhibition, % at 10 µM | 330,000 compounds, 1.2% hits | AID 2540; in the data active means inhibition above about 50%
SENP8 confirm: confirmation of human SENP8 protease inhibitors | 6,200 compounds, 40% hits | AID 488912 | inhibition, % at 12.5 µM | Recombinant SENP8, Z-RLRGG-aminoluciferin luminescence, 60 min | shares compounds with SENP7 block;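 active means mean inhibition across replicates above about 50%, limit read from the data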
SENP6 conf: human SENP6 inhibition, confirmed | shares compounds with SENP7 block | recombinant SENP6, Z-RLRGG-aminoluciferin luminescence | inhibition, % at 12.5 µM | 6,200 compounds, 58% hits | AID 488915
SENP7 confirm: confirmation of human SENP7 protease inhibitors; shares compounds with SENP7 block; recombinant SENP7, Z-RLRGG-aminoluciferin luminescence, 40 min; AID 488917; inhibition, % at 12.5 µM; 6,200 compounds, 69% hits
Casp3 SENP sel: inhibits human caspase-3 in SENP selectivity test; shares compounds with SENP7 block; purified caspase-3, Z-DEVD-aminoluciferin luminescence, 60 min; inhibition, % at 12.5 µM; 6,200 compounds, 60% hits; AID 488918;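 active means mean inhibition above about 50%, limit read from the data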
Luc interf: luminescence interference (SENP counter-screen); shares compounds with SENP7 block; Pre-incubated SENP8/Z-RLRGG-aminoluciferin, luciferase luminescence interference; inhibition, % at 12.5 µM; 6,200 compounds, 39% hits; AID 488919;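 active means mean inhibition above about 50% when retested at one dose, limit read from the data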
Of the large screens only hits and unclear results are named; the others gave an inactive call (follow-up assays come after a bar, where shown). In the library only some 2.7% were active in any assay of this set; here they are far more common.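 How the source made its calls, unless noted: active means mean inhibition above about 50% in the one-dose retest (limit read from the data); inactive means the rest.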

CCOc1ccc(Br)cc1C(=O)N/N=C/c1c[nH]c2ccccc12	SENP6 inh 58 | SENP8 confirm inactive | SENP6 conf inactive | SENP7 confirm inactive | Casp3 SENP sel inactive | Luc interf inactive
Cc1cccc(OCc2nnc(SCC(=O)c3cccs3)n2C)c1C	none
CN(C)c1ccc(C=Nc2ccccc2C(N)=O)cc1	SENP6 inh 92.8, SENP7 block 96.4, SENP8 block-2 89.0 | SENP8 confirm inactive | SENP6 conf 89.6 | SENP7 confirm 100.8 | Casp3 SENP sel 95.1 | Luc interf inactive
O=C(CCCOc1ccccc1)N1CCN(S(=O)(=O)c2ccccc2)CC1	none (no result: HSP90 inh)
O=C(O)O	none (no result: SENP6 inh, SENP7 block, SENP8 block-1, SENP8 block-2)
CCOC(=O)C1CCN(C(=O)c2cc3c(ccc4ccccc43)o2)CC1	SENP6 inh 73, SENP7 block 56, SENP8 block-2 56 | SENP8 confirm 69 | SENP6 conf 67 | SENP7 confirm 81 | Casp3 SENP sel 53 | Luc interf 55
COc1ccc(-c2[nH]ncc2-c2cnc(C)s2)c(O)c1	none
N#Cc1c(NC(=O)CCN2C(=O)c3ccccc3C2=O)oc(-c2ccccc2)c1-c1ccccc1	none
COc1cccc(N(C(=O)c2cccs2)c2nc3ccccc3s2)c1	none
CN(c1ccccc1C(=O)Nc1ccc(S(=O)(=O)N2CCCCC2)cc1)S(C)(=O)=O	none
Clc1cccc(Cl)c1/C=C/c1nc2ccccc2[nH]1	SENP6 inh 82.1, SENP7 block 93.2, SENP8 block-2 88.9 | SENP8 confirm 94.1 | SENP6 conf 95.7 | SENP7 confirm 101.1 | Casp3 SENP sel 86.9 | Luc interf 76.1
Cc1cc(=O)[nH]c(S/C=C/c2ccccc2)n1	SENP6 inh 63.6, SENP7 block 90.0, SENP8 block-2 76.7 | SENP8 confirm 88.7 | SENP6 conf 90.2 | SENP7 confirm 98.4 | Casp3 SENP sel 94.2 | Luc interf 89.2
CSc1ccccc1NC(=O)C1C2CCC(C2)C1C(=O)O (configuration not stated)	none
CCNCc1ccccc1OCc1ccccc1	none
O=C(Nc1ccc(N2CCOCC2)cc1)c1cn2ccccc2n1	SENP6 inh 96, SENP7 block 93, SENP8 block-2 85 | SENP8 confirm 86 | SENP6 conf 86 | SENP7 confirm 98 | Casp3 SENP sel 95 | Luc interf inactive
O=C(Nc1ccccc1)c1ccc(NC(=O)C2CC2)cc1	SENP6 inh 58, SENP7 block 62 | SENP8 confirm inactive | SENP6 conf inactive | SENP7 confirm 67 | Casp3 SENP sel 64 | Luc interf inactive
O=C(c1cnc2ccc3ccccc3c2c1)c1cc(F)ccc1O	none
O=C(NNc1c([N+](=O)[O-])cc(C(F)(F)F)cc1[N+](=O)[O-])c1ccco1	none
CCOC(=O)N/N=C/C=C/c1ccccc1	none
COc1ccc(-c2nc3ccc([N+](=O)[O-])cc3o2)cc1	SENP7 block 69 | SENP8 confirm inactive | SENP6 conf inactive | SENP7 confirm inactive | Casp3 SENP sel inactive | Luc interf inactive
Cc1cc(C=C2C(=O)c3ccccc3C2=O)c(C)n1-c1ccccc1	SENP6 inh 92, SENP7 block 93, SENP8 block-2 74 | SENP8 confirm inactive | SENP6 conf inactive | SENP7 confirm inactive | Casp3 SENP sel inactive | Luc interf inactive
O=[N+]([O-])c1cc(/C=N/NC(=S)Nc2ccccc2Cl)ccc1Cl	none
COc1ccc(C(=O)N=c2nc3ccccn3s2)cc1	SENP6 inh 95, SENP7 block 98, SENP8 block-2 90 | SENP8 confirm 88 | SENP6 conf 91 | SENP7 confirm 96 | Casp3 SENP sel 82 | Luc interf inactive
CC(C)(C)C(=O)Nc1ccc(-c2nc3ccccc3c(=O)o2)cc1	SENP6 inh 62, SENP7 block 68 | SENP8 confirm inactive | SENP6 conf inactive | SENP7 confirm inactive | Casp3 SENP sel inactive | Luc interf inactive
CCOC(=O)c1ccc(NC(=O)c2ccccc2C)cc1	SENP6 inh 70, SENP7 block 65, SENP8 block-2 58 | SENP8 confirm 69 | SENP6 conf 59 | SENP7 confirm 87 | Casp3 SENP sel 54 | Luc interf 55
O=C1COc2ccc(OCc3ccc(F)cc3)cc21	SENP6 inh 71, SENP7 block 64 | SENP8 confirm 68 | SENP6 conf 67 | SENP7 confirm 89 | Casp3 SENP sel 76 | Luc interf 50
O=C1CCN2C=Nc3cccc4ccc1c2c34	SENP6 inh 69, SENP8 block-2 59 | SENP8 confirm inactive | SENP6 conf inactive | SENP7 confirm inactive | Casp3 SENP sel inactive | Luc interf inactive
O=S(=O)(c1ccc2ccccc2c1)N1CCNCC1	none
O=C(/C=C/c1ccccc1)Nc1sc2c(c1C(=O)O)CCC2	SENP8 block-2 69 | SENP8 confirm inactive | SENP6 conf 74 | SENP7 confirm 90 | Casp3 SENP sel 73 | Luc interf 81
CSc1ccc(C(=O)/C=C/c2ccc(N)cc2)cc1	SENP6 inh 70.6, SENP7 block 55.8 | SENP8 confirm 82.9 | SENP6 conf 64.9 | SENP7 confirm 87.4 | Casp3 SENP sel inactive | Luc interf 88.3
O=[N+]([O-])c1nn(-c2ccc3c(c2)OCCO3)n(O)c1=NCc1ccccc1Cl	SENP7 block 63.7 | SENP8 confirm inactive | SENP6 conf inactive | SENP7 confirm 64.6 | Casp3 SENP sel inactive | Luc interf inactive
CCN(C(C)=O)c1cnc(C=NNC(N)=S)c2ccccc12	none (no result: SENP6 inh, SENP7 block, HSP90 inh, SENP8 block-2)
NC(=O)c1ccc(NC(=O)c2cccc(Oc3ccccc3)c2)cc1	SENP7 block 68 | SENP8 confirm inactive | SENP6 conf inactive | SENP7 confirm inactive | Casp3 SENP sel inactive | Luc interf inactive
CC(C)c1ccc(-c2nnn(CCC(=O)O)n2)cc1	SENP6 inh 58.9, SENP8 block-2 71.0 | SENP8 confirm inactive | SENP6 conf 68.5 | SENP7 confirm 83.6 | Casp3 SENP sel inactive | Luc interf inactive
CC(=C/c1ccco1)/C=N/N1CCN(c2ccccc2)CC1	SENP6 inh 97, SENP7 block 95, SENP8 block-2 92 | SENP8 confirm inactive | SENP6 conf 54 | SENP7 confirm inactive | Casp3 SENP sel 68 | Luc interf inactive
Cc1ccc(-n2c3c(cc(C(=O)NC4CCSC4=O)c2=O)C(=O)CC(C)(C)C3)cc1 (configuration not stated)	none
COc1ccc(Nc2nc(NC(C)C)nc3ccsc23)cc1OC	none (no result: SENP6 inh, SENP7 block, HSP90 inh, SENP8 block-2)
NS(=O)(=O)c1ccc(S(=O)(=O)N2CCN(C3CCCC3)CC2)cc1	none
c1ccc(-c2nnc(CN3CCCCC3)o2)cc1	none
